The results in this text go back to the supplement of paper PMC12808144.

One experiment relates to Mel-DCC-11. The experiment is described as follows: cell viability relative to DMSO control (fraction of DMSO control); higher = less cytotoxic, active = 0.5 or less. The conditions noted are these: 1 µM; 120 h. Summed up: (§1)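 A library of 315 approved anti-cancer drugs (TargetMol) was acoustically pre-spotted into 384-well plates and tested at 1 µM in duplicate for 120 h. Cells were added in 40 µl per well: NHEM-hTERT immortalized melanocytes at 2500/well, and patient-derived Mel-DCC-11 and its resistant subline Mel-DCC-11-R at 1500/well. The subline was tested both alone and with 8 µM of its selecting drug. Viability was read by ATPlite 1step luminescence, normalised to DMSO controls and averaged over duplicates.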

In the next experiment the test system is NHEM-hTERT. The experiment is described as above. The settings on record: 1 µM; 120 h. In outline:
as §1

For another experiment, the system named is Mel-DCC-11-R. The experiment is described as follows: cell viability relative to DMSO control (fraction of DMSO control); higher = less cytotoxic, active = 0.8 or less. The conditions noted are these: 1 µM, 120 h. Summed up: as §1

Unmarked numbers belong to inactive results.

In the case of `Cn1nnc2c(C(N)=O)ncn2c1=O` [Temozolomide], the cell viability is 0.893 in the experiment on Mel-DCC-11, 1.01 in the experiment with NHEM-hTERT, 0.884 in the experiment with Mel-DCC-11-R (vemurafenib co-treatment 0 µM) and 0.874 with Mel-DCC-11-R (vemurafenib co-treatment 8 µM).

For the molecule `COc1cc2ncnc(Nc3ccc(F)c(Cl)c3)c2cc1NC(=O)/C=C/CN1CCCCC1` [Dacomitinib], the cell viability with Mel-DCC-11 was 0.818; in the experiment on NHEM-hTERT, 1.03; with Mel-DCC-11-R (vemurafenib co-treatment 0 µM), 1.07; with Mel-DCC-11-R (vemurafenib co-treatment 8 µM), 0.911.

In the case of `CC(=O)O[C@]1(C(C)=O)CC[C@H]2[C@@H]3CCC4=CC(=O)CCC4=C3[C@@H](c3ccc(N(C)C)cc3)C[C@@]21C` [Ulipristal acetate], the cell viability is 1.31 with Mel-DCC-11, 0.967 with NHEM-hTERT, 1.13 in the experiment with Mel-DCC-11-R (vemurafenib co-treatment 0 µM) and 1.04 with Mel-DCC-11-R (vemurafenib co-treatment 8 µM).

On to `CCN(CC)CCNC(=O)c1c(C)[nH]c(/C=C2\C(=O)Nc3ccc(F)cc32)c1C` [Sunitinib], for which the cell viability in the experiment with Mel-DCC-11 was 0.532; with NHEM-hTERT, 0.591; with Mel-DCC-11-R (vemurafenib co-treatment 0 µM) it was 1.16; in the experiment on Mel-DCC-11-R (vemurafenib co-treatment 8 µM) it was 0.564 (active).

`CS(=O)(=O)OCCCCOS(C)(=O)=O` [Busulfan]: the cell viability in the experiment with Mel-DCC-11 is 1.13; in the experiment with NHEM-hTERT it was 1.14; in the experiment with Mel-DCC-11-R (vemurafenib co-treatment 0 µM), 0.994; in the experiment on Mel-DCC-11-R (vemurafenib co-treatment 8 µM) it was 1.13.

`Nc1ccccc1NC(=O)c1ccc(CNC(=O)OCc2cccnc2)cc1` [Entinostat]: the cell viability with Mel-DCC-11 was 1.48; in the experiment on NHEM-hTERT, 0.554; with Mel-DCC-11-R (vemurafenib co-treatment 0 µM), 0.989; in the experiment on Mel-DCC-11-R (vemurafenib co-treatment 8 µM) it was 1.01.

As for `COc1cc2nccc(Oc3ccc(NC(=O)NC4CC4)c(Cl)c3)c2cc1C(N)=O` [Lenvatinib], the cell viability in the experiment with NHEM-hTERT was 0.784.

As for `COc1cccc2c1C(=O)c1c(O)c3c(c(O)c1C2=O)C[C@@](O)(C(=O)CO)C[C@@H]3O[C@H]1C[C@H](N)[C@H](O[C@H]2CCCCO2)[C@H](C)O1` [Pirarubicin], the cell viability in the experiment with Mel-DCC-11 is 0.0404 (active); with NHEM-hTERT, 0.839; in the experiment with Mel-DCC-11-R (vemurafenib co-treatment 0 µM), 0.233 (active); with Mel-DCC-11-R (vemurafenib co-treatment 8 µM) it was 0.0504 (active).

Regarding `Nc1nc(=O)c2c(CCc3ccc(C(=O)N[C@@H](CCC(=O)O)C(=O)O)cc3)c[nH]c2[nH]1` [Pemetrexed acid], the cell viability was 0.933 in the experiment with Mel-DCC-11, 1.19 with NHEM-hTERT, 1.22 in the experiment on Mel-DCC-11-R (vemurafenib co-treatment 0 µM) and 0.964 in the experiment with Mel-DCC-11-R (vemurafenib co-treatment 8 µM).

Regarding `C[C@@H](CN1CC(=O)NC(=O)C1)N1CC(=O)NC(=O)C1.Cl` [Dexrazoxane HCl], the cell viability with Mel-DCC-11 is 1.21; in the experiment with NHEM-hTERT it was 1.2; in the experiment with Mel-DCC-11-R (vemurafenib co-treatment 0 µM), 1.09; with Mel-DCC-11-R (vemurafenib co-treatment 8 µM) it was 1.13.

As to `Clc1ccc(C(c2ccccc2Cl)C(Cl)Cl)cc1` (configuration not stated) [Mitotan], the cell viability with Mel-DCC-11 is 0.903; with NHEM-hTERT, 0.958; with Mel-DCC-11-R (vemurafenib co-treatment 0 µM) it was 1; in the experiment with Mel-DCC-11-R (vemurafenib co-treatment 8 µM), 0.82.

On to `CNC(=O)c1ccccc1Sc1ccc2c(/C=C/c3ccccn3)n[nH]c2c1` [Axitinib], for which the cell viability in the experiment on Mel-DCC-11 is 1.51; with NHEM-hTERT, 0.879; in the experiment on Mel-DCC-11-R (vemurafenib co-treatment 0 µM), 0.981; with Mel-DCC-11-R (vemurafenib co-treatment 8 µM), 1.03.

As to `O=C(Nc1c(Cl)cncc1Cl)c1ccc(OC(F)F)c(OCC2CC2)c1` [Roflumilast], the cell viability in the experiment with Mel-DCC-11 was 1.34; with NHEM-hTERT, 0.841; in the experiment on Mel-DCC-11-R (vemurafenib co-treatment 0 µM), 1.15; in the experiment on Mel-DCC-11-R (vemurafenib co-treatment 8 µM) it was 1.31.

For the molecule `[Cl][Pt+2][Cl]` [Cisplatin], the cell viability with Mel-DCC-11 is 1.12; in the experiment with NHEM-hTERT, 1.04; in the experiment with Mel-DCC-11-R (vemurafenib co-treatment 0 µM) it was 1.08; with Mel-DCC-11-R (vemurafenib co-treatment 8 µM), 1.28.

Regarding `COc1ccc(-c2cc(=S)ss2)cc1` [Anethole trithione], the cell viability with NHEM-hTERT is 1.05.

As for `O=c1[nH]c(=O)n([C@H]2C[C@H](O)[C@@H](CO)O2)cc1/C=C/Br` [Brivudine], the cell viability in the experiment on Mel-DCC-11 is 0.776; in the experiment on NHEM-hTERT, 1.08; with Mel-DCC-11-R (vemurafenib co-treatment 0 µM) it was 0.809; in the experiment on Mel-DCC-11-R (vemurafenib co-treatment 8 µM), 1.12.

Consider `Nc1nc(=O)c2c([nH]1)NC[C@H](CNc1ccc(C(=O)N[C@@H](CCC(=O)[O-])C(=O)[O-])cc1)N2C=O.[Ca+2]` [Calcium Levofolinate], for which the cell viability with NHEM-hTERT was 1.02.

Turning to `C=C1CC[C@@H]2[C@](C)(CO)[C@H](O)CC[C@@]2(C)[C@@H]1C/C=C1/C(=O)OC[C@H]1O` [Andrographolide], the cell viability in the experiment with Mel-DCC-11 is 1.07; with NHEM-hTERT, 1.17; in the experiment on Mel-DCC-11-R (vemurafenib co-treatment 0 µM) it was 0.887; in the experiment with Mel-DCC-11-R (vemurafenib co-treatment 8 µM) it was 1.02.

For the molecule `CCc1cn([C@H]2C[C@H](O)[C@@H](CO)O2)c(=O)[nH]c1=O` [Edoxudine], the cell viability in the experiment with Mel-DCC-11 was 0.621; in the experiment on NHEM-hTERT, 0.967; with Mel-DCC-11-R (vemurafenib co-treatment 0 µM), 0.776 (active); with Mel-DCC-11-R (vemurafenib co-treatment 8 µM), 0.802.

On to `C#CCC(Cc1cnc2nc(N)nc(N)c2n1)c1ccc(C(=O)N[C@@H](CCC(=O)O)C(=O)O)cc1` (some centres not stated) [Pralatrexate], for which the cell viability with NHEM-hTERT is 0.982.

With `CCOC(=O)c1ccc(C#Cc2ccc3c(c2)C(C)(C)CCS3)nc1` [Tazarotene], the cell viability with Mel-DCC-11 was 1.1; in the experiment on NHEM-hTERT, 1.16; with Mel-DCC-11-R (vemurafenib co-treatment 0 µM), 1.09; in the experiment on Mel-DCC-11-R (vemurafenib co-treatment 8 µM), 1.23.
